In PubChem BioAssay (Tox21):
Records with an inconclusive call do not appear. Calls of active or inactive are those of the source. The call rests on the fitted dose curve; in most records, active means well fitted cell-killing curve with a large enough effect in the repeat runs; inconclusive means weak or mixed curves, or effect the other way; inactive means no such curve, though single readings can be large or run the other way.

Test: qHTS assay to identify small molecule antagonists of the glucocorticoid receptor (GR) signaling pathway - cell viability counter screen (AID 720693); further: nearly all actives have a fitted effect of over 55% in size
Settings: GR-bla HeLa viability, CellTiter-Glo luminescence, 18 h, with 5 nM dexamethasone present; series mostly up to 58.5 µM; viability change, negative = cytotoxic: at the top concentration
On the % scale 0 is the no-effect control and ±100 the full control effect.

Structure (SMILES) | viability change, negative = cytotoxic | outcome
Cc1ccc(-c2ncc(Cl)cc2-c2ccc(S(C)(=O)=O)cc2)cn1 | 11.5% (inactive) | 
CO[C@@]1(NC(=O)CSC[C@@H](N)C(=O)O)C(=O)N2C(C(=O)O)=C(CSc3nnnn3C)CS[C@@H]21 | 7.85% (inactive) | 
CCCc1nn(C)c2c(=O)[nH]c(-c3cc(S(=O)(=O)N4CCN(C)CC4)ccc3OCC)nc12 | 3.62% (inactive) | 
CCCCN1C=CN(C)C1 | 7.68% [at 27 µM] (inactive) | 
CC(C)[C@H]1CC[C@@H](C)CC1=O | 2.64% (inactive) | 
CCN1CCOCC1 | -11.4% (inactive) | 
COc1cccc(OC)c1C(=O)N[C@@H]1C(=O)N2[C@@H]1SC(C)(C)[C@@H]2C(=O)O | 6.11% (inactive) | 
COc1ccccc1OCC1CNC(=O)O1 (configuration not stated) | -0.494% (inactive) | 
CCCCOCCOC(=O)CCCCCCCCC(=O)OCCOCCCC | -2.35% (inactive) | 
COc1ccnc(CS(=O)c2nc3cc(OC(F)F)ccc3[nH]2)c1OC (configuration not stated) |  | inactive
NCCCC[C@H](N[C@@H](CCc1ccccc1)C(=O)O)C(=O)N1CCC[C@H]1C(=O)O | 6.42% [at 27 µM] (inactive) | 
CC[N+](C)(CC)CCOC(=O)C1c2ccccc2Oc2ccccc21 | -0.285% (inactive) | 
C[C@H]1[C@H](NC(=O)/C(=N/OC(C)(C)C(=O)O)c2csc(N)n2)C(=O)N1S(=O)(=O)O (stereo in doubt) | 5.4% [at 27 µM] (inactive) | 
CCOCC(C)O (configuration not stated) | -3.87% (inactive) | 
CC12CCC(C(=O)C1=O)C2(C)C (configuration not stated) | 0.0057% [at 78.9 µM] (inactive) | 
CN(C)CCCN(C)CCCN(C)C | 0.32% (inactive) | 
CCCCS(=O)(=O)N[C@@H](Cc1ccc(OCCCCC2CCNCC2)cc1)C(=O)O | -2.66% (inactive) | 
O=C(O)CNC(=O)c1ccc(CO)o1 | 5.87% (inactive) | 

Structure (SMILES) | viability change, negative = cytotoxic | outcome
C=CCOCC(O)CO (configuration not stated) | 6.56% (inactive) | 
CC(C)(CCC(=O)O)C(=O)O | -12.1% [at 78.9 µM] (inactive) | 
OCCc1ccccn1 | 3.63% (inactive) | 
CC1(C)[C@@H]2CC[C@@]1(C)[C@H](O)C2 | 9.9% (inactive) | 
CCCCc1nc(Cl)c(CO)n1Cc1ccc(-c2ccccc2-c2nn[nH]n2)cc1 | -5.07% (inactive) | 
CC(=O)c1ccccc1[N+](=O)[O-] | 11.3% (inactive) | 
CC(C)COC(=O)c1ccc(N)cc1 | 0.599% (inactive) | 
O=S(=O)(O)c1cccc2ccccc12 | 1.05% (inactive) | 
C1CCC2(CCCCO2)OC1 | 1.63% (inactive) | 
Cc1ccnc(NS(=O)(=O)c2ccc(N)cc2)n1 | -0.0637% [at 27 µM] (inactive) | 
CCCCCCCCCC[N+](C)(C)[O-] | 26.6% (inactive) | 
c1ccc(Cc2ccccc2)cc1 | 5.56% (inactive) | 
CC1=NS(=O)(=O)c2cc(Cl)ccc2N1 | -8.18% (inactive) | 
Cc1ccc(C(=O)c2ccc(CC(=O)O)n2C)cc1 | 4.46% [at 27 µM] (inactive) | 
Cc1cccc(C)c1NC(=O)CC12CCCN1CCC2 | -1.24% (inactive) | 
Nc1ccccn1 | -3.01% (inactive) | 
CCCCCCCCCCCCSC | 1.55% (inactive) | 
C[C@@H]1CCC[C@H](C)N1 | 3.99% [at 27 µM] (inactive) | 

Test: qHTS assay for identifying genotoxic compounds that show differential cytotoxicity against isogenic chicken DT40 cell lines with known DNA damage response pathways - wild type cell line (AID 743012); further: nearly all actives have a fitted effect of over 60% in size; further: potency means the concentration at half of the fitted maximal effect
Settings: DT40 wild type chicken cells viability, CellTiter-Glo, 40 h; series mostly up to 68.4 µM; activity change, negative = cytotoxicity: at the top concentration
How it was run: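 Cells (DT40 wild type, 300/well) are treated with DMSO-dissolved compounds after a ~0.5 h pre-incubation and kept 40 h at 37 C/5% CO2. Viability is then measured by CellTiter-Glo luminescence following 30 min at room temperature.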

Structure (SMILES) | activity change, negative = cytotoxicity | Potency
Cc1ccc(-c2ncc(Cl)cc2-c2ccc(S(C)(=O)=O)cc2)cn1 | -2.66% (inactive) | 
CO[C@@]1(NC(=O)CSC[C@@H](N)C(=O)O)C(=O)N2C(C(=O)O)=C(CSc3nnnn3C)CS[C@@H]21 | 0.464% (inactive) | 
CCCc1nn(C)c2c(=O)[nH]c(-c3cc(S(=O)(=O)N4CCN(C)CC4)ccc3OCC)nc12 | 3.42% (inactive) | 
CCCCN1C=CN(C)C1 | 12.3% [at 31.4 µM] (inactive) | 
CC(C)[C@H]1CC[C@@H](C)CC1=O | 23.4% (inactive) | 
CCN1CCOCC1 | -2.53% (inactive) | 
COc1cccc(OC)c1C(=O)N[C@@H]1C(=O)N2[C@@H]1SC(C)(C)[C@@H]2C(=O)O | 16% (inactive) | 
COc1ccccc1OCC1CNC(=O)O1 (configuration not stated) | 7.34% (inactive) | 
CCCCOCCOC(=O)CCCCCCCCC(=O)OCCOCCCC | 0.811% (inactive) | 
COc1ccnc(CS(=O)c2nc3cc(OC(F)F)ccc3[nH]2)c1OC (configuration not stated) | 10.7% [at 95 µM] (inactive) | 
NCCCC[C@H](N[C@@H](CCc1ccccc1)C(=O)O)C(=O)N1CCC[C@H]1C(=O)O | 5.9% [at 31.4 µM] (inactive) | 
CC[N+](C)(CC)CCOC(=O)C1c2ccccc2Oc2ccccc21 | 18% (inactive) | 
C[C@H]1[C@H](NC(=O)/C(=N/OC(C)(C)C(=O)O)c2csc(N)n2)C(=O)N1S(=O)(=O)O (stereo in doubt) | 0.438% [at 31.4 µM] (inactive) | 
CCOCC(C)O (configuration not stated) | 6.46% (inactive) | 
CC12CCC(C(=O)C1=O)C2(C)C (configuration not stated) | 13% [at 95 µM] (inactive) | 
CN(C)CCCN(C)CCCN(C)C | 3.89% (inactive) | 
CCCCS(=O)(=O)N[C@@H](Cc1ccc(OCCCCC2CCNCC2)cc1)C(=O)O | -0.215% (inactive) | 
O=C(O)CNC(=O)c1ccc(CO)o1 | -7.84% (inactive) | 

Structure (SMILES) | activity change, negative = cytotoxicity | Potency
C=CCOCC(O)CO (configuration not stated) | 22.1% (inactive) | 
CC(C)(CCC(=O)O)C(=O)O | -1.41% [at 95 µM] (inactive) | 
OCCc1ccccn1 | 0.0728% (inactive) | 
CC1(C)[C@@H]2CC[C@@]1(C)[C@H](O)C2 | 7.48% (inactive) | 
CCCCc1nc(Cl)c(CO)n1Cc1ccc(-c2ccccc2-c2nn[nH]n2)cc1 | -3.95% (inactive) | 
CC(=O)c1ccccc1[N+](=O)[O-] | -4.28% (inactive) | 
CC(C)COC(=O)c1ccc(N)cc1 | 6.75% (inactive) | 
O=S(=O)(O)c1cccc2ccccc12 | 24.4% (inactive) | 
C1CCC2(CCCCO2)OC1 | 24% (inactive) | 
Cc1ccnc(NS(=O)(=O)c2ccc(N)cc2)n1 | 14.2% [at 31.4 µM] (inactive) | 
CCCCCCCCCC[N+](C)(C)[O-] |  | 24.3 µM (active)
c1ccc(Cc2ccccc2)cc1 | 8.27% (inactive) | 
CC1=NS(=O)(=O)c2cc(Cl)ccc2N1 | 1.73% (inactive) | 
Cc1ccc(C(=O)c2ccc(CC(=O)O)n2C)cc1 | 0.925% [at 31.4 µM] (inactive) | 
Cc1cccc(C)c1NC(=O)CC12CCCN1CCC2 | 1.5% (inactive) | 
Nc1ccccn1 | -0.963% (inactive) | 
CCCCCCCCCCCCSC | -3.66% (inactive) | 
C[C@@H]1CCC[C@H](C)N1 | 1.35% [at 31.4 µM] (inactive) | 
